TbREL1 inh: TbREL1 inhibition, primary screen | P86926 | TbREL1 RNA ligation, FRET fluorescence | inhibition, % at 9.66 µM | 89,000 compounds, 0.49% hits;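 active means inhibition above the mean inhibition across all screened compounds plus 3 SD, cut at about 11% in these data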;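 further: 0% = plate median of test wells and 100% = NSC42067 control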
Target sequence (P86926 whole entry, looked up): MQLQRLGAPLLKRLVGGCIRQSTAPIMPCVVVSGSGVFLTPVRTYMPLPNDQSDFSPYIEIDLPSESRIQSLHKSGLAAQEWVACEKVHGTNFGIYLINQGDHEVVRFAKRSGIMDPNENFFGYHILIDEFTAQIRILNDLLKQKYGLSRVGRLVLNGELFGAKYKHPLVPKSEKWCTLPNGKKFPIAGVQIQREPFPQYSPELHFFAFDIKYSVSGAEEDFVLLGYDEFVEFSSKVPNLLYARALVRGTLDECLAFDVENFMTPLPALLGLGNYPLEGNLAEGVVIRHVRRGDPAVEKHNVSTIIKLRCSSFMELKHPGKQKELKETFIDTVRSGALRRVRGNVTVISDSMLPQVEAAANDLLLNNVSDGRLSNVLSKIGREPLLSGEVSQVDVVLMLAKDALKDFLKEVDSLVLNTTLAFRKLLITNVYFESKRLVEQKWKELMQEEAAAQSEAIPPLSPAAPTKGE
TbREL1 conf: TbREL1 inhibition, confirmation. shares compounds with TbREL1 inh. TbREL1 RNA ligation, FRET fluorescence. inhibition, % at 9.66 µM. 390 compounds, 37% hits. AID 1117282;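 active means mean inhibition across replicates above a set limit taken from the earlier primary screen, cut at about 11% in these data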;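 further: 0% = REL1 with substrate and DMSO and 100% = REL1 plus control inhibitor NSC42067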
The depositor's hits bear a star. Many of the other results were omitted from the sample, so hits are more common in it than they were.

`Cc1ccc(C(=O)n2ccc3ccc(-c4ccc5ccn(Cc6ccccc6)c5c4)cc32)cc1` gave TbREL1 inh 3.0.
Screening Cc1onc(-c2ccccc2)c1C(=O)N(C)CCc1ccccn1 returned TbREL1 inh -0.8.
CN(C)CCCN(C(=O)c1ccc(S(=O)(=O)N(C)C2CCCCC2)cc1)c1nc2ccc(F)cc2s1 was read as TbREL1 inh 11.4* and TbREL1 conf 11.0.
For O=C(OCc1cn(Cc2ccc(F)cc2F)nn1)N1CCCC1 the results were TbREL1 inh 4.6.
For COc1ccc2c(c1)CCCN2C(=O)C1CCCN(S(=O)(=O)c2ccc(Br)s2)C1 (centres undefined) the results were TbREL1 inh -3.9.
O=C(OCc1cn(Cc2ccc(F)cc2)nn1)N1CCOCC1 was read as TbREL1 inh 3.1.
Screening CCCCC[C@@H](C)N1C[C@@H](COCc2ccccc2)Oc2cc(N3CC[C@@H](N(C)C)C3)ccc2S1(=O)=O returned TbREL1 inh 14.2* and TbREL1 conf 4.3.
For COc1ccc(C(c2ccc(OC)cc2)N2CCN(C(=O)c3noc(C)c3[N+](=O)[O-])CC2)cc1 the results were TbREL1 inh 1.1.
`Cc1ccc(-n2c(Cc3cccs3)nnc2SCC(=O)Nc2cccc3ccccc23)cc1` gave TbREL1 inh -0.7.
For CC(C)(C)S(=O)N1C[C@@H]2CC(=O)C(CCO)=C2[C@H]1CCO (some centres undefined) the results were TbREL1 inh 0.8.
`O=C(N/C(=N\O)c1ccccc1)Nc1ccc(Cl)cc1` gave TbREL1 inh 1.3.
CCc1ccc(CNCC(=O)N2CCC3(CC2)OCCO3)s1 was read as TbREL1 inh -1.8.
`COc1ccccc1NC(=O)c1cccs1` gave TbREL1 inh 2.2.
Clc1ccc(CN=C(Nc2ccccc2)NC2CCCCC2)cc1 was read as TbREL1 inh 12.6* and TbREL1 conf 15.4*.
COC(=O)C1=C(C)N(Cc2ccc(C(F)(F)F)cc2)C(=NCc2ccccc2C(F)(F)F)NC1c1ccccc1 (centres undefined) was read as TbREL1 inh 12.6* and TbREL1 conf 14.1*.
Screening O=S(=O)(c1cccs1)N1CCN(c2ccccc2)CC1 returned TbREL1 inh 16.2* and TbREL1 conf 2.6.
`O=S1(=O)CCOCC(CO)N1Cc1cccc(Br)c1` (centres undefined) gave TbREL1 inh 9.2.
COC(=O)C1=C(C)N(Cc2ccccc2)C(=NCc2ccccc2)N[C@H]1c1cccc(F)c1 was read as TbREL1 inh 14.0* and TbREL1 conf 14.6*.
Screening Oc1ccc(-c2nn[nH]n2)c2cccnc12 returned TbREL1 inh 15.6* and TbREL1 conf 0.1.
`Cc1ccc(-n2c(SCC(=O)N/N=C/C=C\c3ccco3)nnc2-c2ccccc2)cc1` gave TbREL1 inh -5.8.
`COc1ccc(C2=Nn3c(nnc3C3CCCCC3)SC2)cc1` gave TbREL1 inh -0.6.
Screening O=C(OCC#CCSc1nnc(-c2cccc3ccccc23)o1)C1CC1 returned TbREL1 inh -1.3.
`O=S(=O)(c1cc(Cl)cc(Cl)c1)N1CCN(c2nc(-c3cccs3)nc3ccccc23)CC1` gave TbREL1 inh 11.9* and TbREL1 conf 6.0.
C#CCNC(=O)C[C@H]1C[C@@]2(C(=O)OC)C(=C[C@H](C(C)C)O[C@@H]2C2CC2)N(Cc2ccc3c(c2)OCO3)C1=O was read as TbREL1 inh 4.1.
For COc1cccc(Nc2cc(C)nc3ccccc23)c1 the results were TbREL1 inh 2.8.
`COc1ccccc1C=C1SC(=S)NC1=O` gave TbREL1 inh 3.0.
For Cc1ccc(-n2c(SCC(=O)Nc3ccc(S(=O)(=O)Nc4cc(C)nc(C)n4)cc3)nnc2-c2ccc(C(C)(C)C)cc2)cc1 the results were TbREL1 inh -0.7.
`NS(=O)(=O)c1ccc(NC(=O)/C=C/c2ccco2)cc1` gave TbREL1 inh 2.2.
For O=C(O)c1cccc(NS(=O)(=O)c2cccc3cccnc23)c1 the results were TbREL1 inh -0.3.
For C[C@H]1[C@@H](OC(=O)Nc2ccc(C(F)(F)F)cc2)CC[C@@]23CCCN2C(=O)CCC[C@@H]13 the results were TbREL1 inh -3.2.
Screening C=CCc1cccc(CNc2ccc(Br)cc2)c1O returned TbREL1 inh -3.0.
O=C(NCCc1ccccc1)OCc1cn(-c2ccc(F)c(F)c2)nn1 was read as TbREL1 inh -1.6.
For Cn1ccc2cc(S(=O)(=O)N3CCN(S(=O)(=O)c4c(F)cccc4F)CC3)ccc21 the results were TbREL1 inh -2.1.
`COc1cccc(/C=N/NC(=O)CNC(=O)CCc2ccccc2)c1O` gave TbREL1 inh 1.1.
Screening Nn1c(SCC(=O)Nc2c(Cl)cccc2Cl)nncc1=O returned TbREL1 inh -0.7.
`Cc1ccccc1NC(=O)CCS(=O)(=O)c1ccccc1` gave TbREL1 inh 0.4.
For COCCOC(=O)N(C)C[C@@H]1OCCCC[C@H](C)Oc2ccc(NC(=O)Nc3ccccc3)cc2C(=O)N([C@@H](C)CO)C[C@H]1C the results were TbREL1 inh -3.4.
Screening COC(=O)[C@]12C[C@H](CC(=O)NCCCCc3ccccc3)C(=O)N(CCc3ccc(OC)c(OC)c3)C1=C[C@H](C(C)C)O[C@@H]2C1CC1 returned TbREL1 inh 4.9.
Screening O=S(=O)(c1cccs1)N1CCN(c2cccc(Cl)c2)CC1 returned TbREL1 inh 3.3.
Screening CCCCCCCCN1C(=O)[C@@H](CC(=O)N2CCCCC2)C[C@@]2(C(=O)OC)C1=C[C@H](C(C)C)O[C@@H]2C1CC1 returned TbREL1 inh -1.5.
For CCOc1ccc(-n2c(SCC(=O)Nc3ccc(S(=O)(=O)Nc4cc(C)nc(C)n4)cc3)nnc2-c2cccc(C)c2)cc1 the results were TbREL1 inh -5.5.
Screening Cc1c(NC(=O)C2CCCN(S(=O)(=O)c3ccccc3[N+](=O)[O-])C2)c(=O)n(-c2ccccc2)n1C (centres undefined) returned TbREL1 inh -1.4.
For CCN1C(=NCC(C)C)N[C@@H](c2cccc(C(F)(F)F)c2)C(C(=O)OC)=C1C the results were TbREL1 inh 10.6.
CC(C)C[C@H](NC1(C(=O)NC2CCCCC2)CCN(C)CC1)C(=O)NCC(c1ccccc1)c1ccccc1 was read as TbREL1 inh 17.3* and TbREL1 conf 17.6*.
Screening CC(=O)N1CCN(C(=O)CCn2nnc3ccccc32)CC1 returned TbREL1 inh -2.0.
`Cc1ccc(C(=O)N2CCC(C(=O)c3ccc(Cl)cc3)CC2)cc1` gave TbREL1 inh -0.3.
O=C(CCNC(=O)c1ccc(Cl)cc1)Nc1ncccc1O was read as TbREL1 inh 19.3* and TbREL1 conf 1.5.
For O=C(O)c1ccccc1-c1noc(-c2ccccc2F)n1 the results were TbREL1 inh 13.5* and TbREL1 conf 3.9.
Screening CCc1ccc(CCNC(=O)OC2CC3CC2[C@H]2CCCCN2C3)cc1 (some centres undefined) returned TbREL1 inh 2.2.
`Cc1ccc(S(=O)(=O)c2cc(Nc3ccccc3)ccc2O)cc1` gave TbREL1 inh 3.2.
COc1cc(NC(=O)c2cnc(N)s2)cc(C(=O)Nc2cccc(C(F)(F)F)c2)c1 was read as TbREL1 inh 31.7* and TbREL1 conf 20.8*.

Assay outcomes deposited in PubChem BioAssay by The Scripps Research Institute Molecular Screening Center.
